SARS PLpro yeast: qHTS of Yeast-based Assay for SARS-CoV PLP. S. cerevisiae expressing SARS-CoV PLpro, growth rescue. Potency, µM (series often up to 32.9 µM), inactives show at the highest dose activity, positive = growth rescue, hits mostly activators. actives 0.19% (n = 330,000); calls by dose curve; further: potency means the concentration at half of the fitted maximal effect; 0% is about no effect; nearly all actives have a fitted effect of over 55% in size
Pf growth 96h: Primary qHTS for delayed death inhibitors of the malarial parasite plastid, 96 hour incubation. P. falciparum luciferase reporter growth, 96 h. Potency, µM (series often up to 28.7 µM), inactives show top-dose activity change, negative = inhibition, hits mostly inhibitors. actives 6.9% (n = 320,000). AID 504834, 2011; further: potency means the concentration at half of the fitted maximal effect; on the % scale 0 is the no-effect control and ±100 the full control effect
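Two-generation exposure (96 h) targets delayed-death phenotype. Reporter parasites carrying integrated firefly luciferase, in red cells at 2% hematocrit and 0.05% parasitemia final, kept at 37 C, 5% CO2; luminescence loss indicates inhibition.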
Sm TGR inh: qHTS Assay for the Inhibitors of Schistosoma Mansoni Peroxiredoxins; Potency, µM (highest dose often 114 µM), for the others: at the top dose activity change, negative = inhibition, usual class: inhibitors; purified TGR, DTNB reduction, TNB absorbance 405 nm; AID 485364, 2010; actives 3% (n = 360,000); further: potency means the concentration at half of the fitted maximal effect; on the % scale 0 is the no-effect control and ±100 the full control effect; nearly all actives have a fitted effect of over 60% in size
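TGR 20 nM + NADPH 100 uM (dispensed conc.), cpd preinc 15 min RT; start with NADPH (500 uM addition) then DTNB (15 mM addition). Kinetic TNB absorbance, 405 nm filter. Four-parameter Hill fit across titration.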
HCV inhibitor: qHTS Assay for Inhibitors of Hepatitis C Virus (HCV). Huh7.5.1 HCVcc-Cre infection, luciferase reporter, 44 h. Potency, µM (titrated, usually from 41.8 µM), inactives show at the highest dose activity change, negative = inhibition, usual class: inhibitors. actives 3.4% (n = 340,000). AID 651820, 2012; further: potency means the concentration at half of the fitted maximal effect; on the % scale 0 is the no-effect control and ±100 the full control effect
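Reporter virus HCVcc-Cre (~0.5 moi) infects cells exposed to compound; seeding density 1,000 cells/well with 4 h settling beforehand. Luminescence, 15 sec read, taken 44 h post-infection following a 15 min RT substrate incubation.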
HCMV antiviral: qHTS Assay for inhibitors of the human cytomegalovirus (HCMV). actives 4.5% (n = 410,000). activity change, negative = inhibition, % at 57.5 µM. HFF cells, HCMV-luciferase reporter, 72 h; hits give low values; in the data active means activity change below about -60%; inconclusive means no clear call, values can overlap the other calls; inactive means above about -39%; further: on the % scale 0 is the no-effect control and ±100 the full control effect
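Luciferase read-out from HCMV-luciferase-infected HFFs (MOI 1 PFU/cell) 72 h post infection at 37C; compounds added after 16 h cell attachment; activity normalized between buffer-only basal and Salinomycin (10uM) inhibitor controls.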
Pf growth 48h: Primary qHTS for delayed death inhibitors of the malarial parasite plastid, 48 hour incubation; P. falciparum luciferase growth in erythrocytes, 48 h; actives 5.9% (n = 310,000); Potency, µM (top dose mostly 28.7 µM), without a hit: at the top dose activity change, negative = inhibition, actives largely listed as inhibitors; AID 504832, 2011; further: potency means the concentration at half of the fitted maximal effect; on the % scale 0 is the no-effect control and ±100 the full control effect
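Compounds are pin-transferred into medium, infected erythrocytes (2% hematocrit, 0.1% parasitemia final) are added, and plates sit one parasite generation at 37 C in 5% CO2. Detection reagent is then added and luminescence measured.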
An asterisk follows results filed as active; i = inactive; ? = inconclusive; nt = no result shown; + = active, no number. Hits are enriched below; roughly 15% of the tested compounds scored in any of these assays. Unless noted, the call rests on the fitted dose curve; in most records, active means well fitted curve in the direction sought with a large enough effect; inconclusive means small, poorly fitted or top-dose-only effect, or another doubt; inactive means no such curve, though single readings can be large; an effect the other way counts as inactive or inconclusive.

SMILES	SARS PLpro yeast	Pf growth 96h	Sm TGR inh	HCV inhibitor	HCMV antiviral	Pf growth 48h
Cc1cc(NC(=O)CCC(=O)N(c2ccccc2)C(C(=O)NC(C)(C)C)c2ccccc2Cl)no1 (centres undefined)	1.3%	-18.4%	41.8%	15.6%	7.7	13.1µM*
COc1ccc(NC(=O)C2C3C=CC4(O3)C2C(=O)N(CCN2CCCCC2C)C4C(=O)NC2CCCCC2)cc1 (centres undefined)	-2.3%	?	-21.5%	?	2.9	-3.0%
Cc1cc(-c2nc3ccccc3o2)c2ccccc2n1	-6.1%	?	11.6%	14.1µM*	164.8	10.1%
COc1ccc(Cl)cc1NC(=S)Nc1cccnc1	-1.7%	-21.3%	12.6µM*	-12.7%	-5.4	-11.3%
Cc1ccccc1C(=O)NC1CCN(C(=O)Nc2ccccc2Cl)CC1	0.5%	-17.7%	10.4%	-18.3%	-22.3	35.3%
COCC(C)NC(=O)CCSc1nc(-c2ccc(OC)cc2)cc(C(F)(F)F)n1 (centres undefined)	-43.1%	9.28µM*	?	?	-9.4	5.22µM*
C[C@@H]1ON(C)[C@H]2C[C@H]3c4[nH]c5cccc(-c6ccc7c(c6)OCO7)c5c4CCN3C(=O)[C@@H]12	nt	nt	nt	nt	-13.5	nt
N/C(=N\OC(=O)COc1ccccc1)c1ccc(Cl)cc1	27.6%	13.1µM*	-8.3%	6.2%	31.0	65.5%
O=C(N/N=C/c1ccco1)c1cc(-c2ccccc2)n[nH]1	-2.6%	-23.0%	-26.1%	-7.2%	7.8	?
Cc1ccc(C)c(Nc2nc3c(S(=O)(=O)c4ccc(C(C)C)cc4)nnn3c3ccsc23)c1	nt	nt	-19.0%	nt	-71.0*	nt
COC(=O)c1ccc2nc(-c3ccc(C#N)cc3)c(Cc3cccc(F)c3)n2c1	nt	nt	nt	nt	12.3	nt
COC(=O)c1ccsc1NC(=O)CN1CCN(c2ccc(F)cc2)CC1	-3.9%	12.5%	-0.2%	?	-25.7	?
COc1ccc(CNC(=O)CSc2nnc3c(n2)[nH]c2ccc(F)cc23)cc1	0.2%	-4.2%	-16.4%	-7.5%	-70.7*	2.4%
Cc1cccc(NC(=O)CCS(=O)(=O)c2ccc3c(c2)NC(=O)CS3)n1	-3.1%	?	1.5%	9.4%	3.1	8.5%
COC(=O)C1=CN(c2ccc(C(C)(C)C)cc2)C(N)=C(C#N)C1c1ccc(OC)cc1 (centres undefined)	nt	nt	nt	nt	-77.1*	nt
Cc1cccc(-n2ncc3c(NCc4ccccc4)ncnc32)c1	-21.6%	-3.9%	-5.7%	?	96.0	47.2%
O=C(CSc1nnc2c(n1)[nH]c1ccc(F)cc12)NC1CC1	-2.5%	3.29µM*	-1.4%	6.1%	-7.1	20.5%
COc1ccc(C2C=C(c3ccccc3)Nc3nc(NC(=O)/C=C/c4ccccc4OC)nn32)cc1 (centres undefined)	nt	nt	-12.4%	nt	-1.3	nt
Cc1ccc2nc(-c3cccc(Br)c3)cc(C(=O)NC3CC3)c2c1	-10.2%	?	7.6%	1.2%	-38.9	4.65µM*
CCC(C)NC(=O)CSc1nc2ccsc2c(=O)n1NC(=O)c1ccccc1 (centres undefined)	0.0%	8.28µM*	-16.3%	15.7%	79.6	nt
O=C(c1cccnc1)N1c2ccccc2Sc2ccccc21	0.9%	-28.0%	11.6%	-16.2%	?	?
C/C(=N\OCc1cccc(C(=O)O)c1)c1ccc(Cl)cc1	-3.9%	i	0.5%	3.0%	74.3	1.04µM*
COC(=O)CCCC1=CC2=CC(=O)C(C)(OC(=O)c3cccs3)C(=O)C2=CN1CCc1c[nH]c2ccccc12 (centres undefined)	0.2%	10.4µM*	?	6.5%	41.6	8.28µM*

High-throughput results deposited in PubChem BioAssay by National Center for Advancing Translational Sciences (NCATS).
